High-throughput results as filed in PubChem BioAssay.
This is a sample that favours compounds with a hit; in the whole collection about 0.76% have one here.
sEH inh: blocks human soluble epoxide hydrolase activity; P34913; recombinant human sEH enzymatic activity assay; inhibition, % at 2 µM; actives 0.34% (n = 91,000); in the data active means inhibition above about 80%
Target sequence (P34913 whole entry, looked up): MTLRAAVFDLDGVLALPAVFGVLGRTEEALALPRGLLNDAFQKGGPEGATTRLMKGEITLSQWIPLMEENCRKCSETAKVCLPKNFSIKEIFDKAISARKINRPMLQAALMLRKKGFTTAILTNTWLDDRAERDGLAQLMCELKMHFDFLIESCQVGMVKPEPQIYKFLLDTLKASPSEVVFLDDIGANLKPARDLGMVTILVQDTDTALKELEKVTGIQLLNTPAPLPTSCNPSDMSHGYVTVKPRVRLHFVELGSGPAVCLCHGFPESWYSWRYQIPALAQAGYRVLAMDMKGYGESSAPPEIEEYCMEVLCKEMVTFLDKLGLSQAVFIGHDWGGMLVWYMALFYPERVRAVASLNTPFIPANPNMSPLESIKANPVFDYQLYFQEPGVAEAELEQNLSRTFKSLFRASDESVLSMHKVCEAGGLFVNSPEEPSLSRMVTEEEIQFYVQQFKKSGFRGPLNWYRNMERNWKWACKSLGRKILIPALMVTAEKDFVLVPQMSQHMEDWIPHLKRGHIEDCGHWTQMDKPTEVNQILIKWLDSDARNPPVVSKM
sEH act: activators of human soluble epoxide hydrolase. actives 0.04% (n = 91,000). P34913. activation, % at 2 µM. purified human sEH enzymatic activity, activator screen. AID 717; in the data active means activation above about 37%
MRP resist rev: reverses drug resistance mediated by MRP | H69AR cells + 2 uM doxorubicin, CellTiter-Glo, 72 h | differential viability (reversal), % at 10 µM | actives 0.04% (n = 85,000) | AID 602;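 active means viability drop by adding the cancer drug above about 55%, with treated viability meeting a 40% cutoff, limit read from the data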;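 further: viability without doxorubicin minus viability with 2 µM doxorubicin for each compound; larger differential means the compound sensitizes cells more to doxorubicin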
MRP-1 activ: activators of MRP-1. H69AR cells + doxorubicin, viability rescue, CellTiter-Glo. viability increase, % at 10 µM. actives 0.61% (n = 140,000);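 active means viability gain under doxorubicin at or above a set limit, the compound median plus 3 SD, cut at about 4.7% in these data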;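 further: MRP-1 overexpressing cells given doxorubicin 25 µM after compound pretreatment; 18-22 h compound pretreatment then 72 h with doxorubicin before readout; 0% = doxorubicin-only wells and 100% = vehicle-treated cells without doxorubicin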
* hit, by the source's call.

Screening Cc1onc(-c2ccccc2Cl)c1C(=O)Nc1nnc(-c2ccc(Br)cc2)s1 returned sEH inh 17.9, sEH act -16.1, MRP resist rev -7.8 and MRP-1 activ 7.2*.
Screening COc1ccc2[nH]c(=O)c(CN(CCO)S(=O)(=O)c3ccc4c(c3)OCCO4)cc2c1 returned MRP resist rev -13.7 and MRP-1 activ -3.9.
For CCCCCn1c(CN2CCCCC2CC)nc2c1c(=O)n(C)c(=O)n2C (stereo unspecified) the results were MRP resist rev 22.9.
`O=C(COC(=O)c1ccc(S(=O)(=O)NCc2ccco2)cc1)NC1CCCCCC1` gave sEH inh 90.4*, sEH act -90.3 and MRP-1 activ -1.9.
For CCOc1ccccc1Nc1nc(N)nc(CN(C)C2CCCCC2)n1 the results were sEH inh 3.8, sEH act -3.8, MRP resist rev 79.7* and MRP-1 activ -3.6.
Screening CCOCCCNS(=O)(=O)c1ccc(-n2cnnn2)c(OC)c1 returned sEH inh -2.9, sEH act 3.5, MRP resist rev 16.4 and MRP-1 activ 0.9.
CC(=O)c1c(C)nc2sc3c(=N)n(N)cnc3c2c1-c1ccc(Cl)cc1 was read as MRP-1 activ -1.8.
For O=C(Nc1nc(-c2ccccc2)cs1)C1c2ccccc2Oc2ccccc21 the results were sEH inh 6.4, sEH act -3.8 and MRP-1 activ -0.7.
`COc1cc(/C=N/N=C(/N)c2nonc2N)cc(Br)c1OCc1ccccc1C` gave sEH inh -6.0, sEH act 2.3, MRP resist rev 8.3 and MRP-1 activ 0.0.
O=C(COC(=O)C12CC3CC(CC(C3)C1)C2)Nc1ccccc1F was read as MRP-1 activ -0.5.
Screening Cc1nnc(SCc2cc(=O)[nH]c(Nc3nc(C)c4ccccc4n3)n2)s1 returned sEH inh 12.5, sEH act -14.7 and MRP resist rev -13.5.
COc1cc(/C=C(\C#N)c2ccccn2)ccc1OCc1ccccc1Cl was read as MRP-1 activ 5.9*.
COc1ccc(CN2CNc3c(c(=O)n(C)c(=O)n3C)C2)cc1 was read as MRP-1 activ -1.6.
CCOC(=O)CSc1nc(N)nc(C)c1Br was read as MRP resist rev 4.0 and MRP-1 activ 18.7*.
For O=C(NNC(=O)c1cccc(S(=O)(=O)N2CCN(c3ccccc3)CC2)c1)c1ccc(Cl)cc1 the results were MRP-1 activ 10.2*.
`COc1ccc(C2C(C(=O)OCC(=O)NC(C)(C)C)CCC(=O)N2c2ccc(C)cc2)cc1OC` (stereo unspecified) gave sEH inh -0.5, sEH act -1.2 and MRP-1 activ 5.7*.
For Cc1ccc2nc(Nc3nc(CSc4nc5ccccc5s4)cc(=O)[nH]3)nc(C)c2c1 the results were MRP-1 activ 11.2*.
For CCOCC(=O)Nc1nnc(COc2ccc(Cl)cc2)s1 the results were sEH inh 13.2, sEH act -11.0 and MRP-1 activ 4.4.
COc1cccc(/C=N/NC(=O)Cn2nc(C)c([N+](=O)[O-])c2C)c1O was read as MRP-1 activ 6.6*.
Screening CCC(Sc1nc(-c2ccccc2)c(C#N)c(=O)[nH]1)C(=O)Nc1cc(C)on1 (stereo unspecified) returned MRP resist rev -5.0 and MRP-1 activ 10.6*.
For CCOc1cc(C(=O)Nc2ccccc2F)cc(Br)c1OCC the results were MRP-1 activ -0.5.
Screening Cc1cc(C(=O)COC(=O)c2ccc3c(c2)OCO3)c(C)n1Cc1cccs1 returned sEH inh -1.8, sEH act 3.9, MRP resist rev 4.2 and MRP-1 activ 5.6*.
Screening COc1ccc(C2C(C(=O)OCC(=O)Nc3ccc(C)cc3)CCC(=O)N2c2ccc(OC)cc2)cc1 (stereo unspecified) returned sEH inh 19.4, sEH act -16.9, MRP resist rev 2.5 and MRP-1 activ 0.3.
`COc1ccc(NC(=O)COC(=O)c2c3c(nc4ccccc24)CCCC3)cc1Cl` gave sEH inh 27.2, sEH act -28.7 and MRP-1 activ 5.3*.
For O=C(c1cccc(S(=O)(=O)N2CCCC2)c1)N1CCN(c2ccccc2)CC1 the results were sEH inh 15.1, sEH act -13.0, MRP resist rev -0.1 and MRP-1 activ -1.8.
For CCc1cccc(C)c1NC(=S)N(Cc1cccnc1)Cc1ccco1 the results were MRP-1 activ -2.8.
Cc1cccc(-n2c(SCC(=O)Nc3ncc(Cl)cc3Cl)nc3ccccc32)c1 was read as MRP-1 activ 5.9*.
`CC(=O)N1CCN=C1SCc1ccc(Br)cc1` gave sEH inh 2.4, sEH act -3.3, MRP resist rev 10.0 and MRP-1 activ 9.4*.
CC(C)CNC(=O)c1cccc(NC(=O)Cc2ccc(Br)cc2)c1 was read as MRP-1 activ 6.2*.
